Drawing on PubChem BioAssay (Tox21), this text covers Potency for nine molecules.

Experiment [1] in a line: Nuclear factor erythroid 2-related factor 2/antioxidant responsive element (Nrf2/ARE) small molecule agonists: qHTS cell viability counter screen in human keratinocytes (AID 1919968; active = well fitted cell-killing curve with a large enough effect in the repeat runs; also: nearly all actives have a fitted effect of over 55% in size; also: potency is read from the fitted curve at half-maximal effect). The method in brief: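 Measured as CellTiter-Fluor fluorescence, this readout tracks cytotoxicity in the same wells as the ARE-luciferase screen. HaCaT reporter cells (1,500/well) received compounds after a 5 h pre-incubation and were exposed for 23 h.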
For orientation: qHTS replaces the single test concentration by a dilution series.

A short description of experiment [2]: Nuclear factor erythroid 2-related factor 2/antioxidant responsive element (Nrf2/ARE) small molecule agonists: luciferase reporter gene qHTS assay in human keratinocytes (AID 1919969; also: nearly all actives have a fitted effect of over 35% in size; also: potency is read from the fitted curve at half-maximal effect). (In general: In a reporter assay the amount or activity of a reporter protein is the signal.)
Experiment [3] can be described thus: G protein-coupled receptor (GPCR) small molecule agonists, calcium flux assay: HEK293 wild type cell line counter screen (AID 1920065). The method, boiled down:
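Readout: fluorescence at 480 nm excitation/540 nm emission, sampled at 1 s intervals for 3 min. Cells had been cultured 18 h, then dye-loaded 1 h at 37 C before compound or ATP addition.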
For orientation: A change in cytosolic calcium serves as a functional read-out for many receptors and channels.

Experiment [4] in a line: p53 small molecule agonists, cell-based qHTS assay with rat liver microsomes (AID 1963578). The method in brief:
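Metabolic activation is supplied by rat liver microsomes with NADPH (each 0.5 mg/mL final). p53RE-bla cells incubate with compound 16 h at 37 C; reporter activity is measured by LiveBLAzer fluorescence.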

Experiment [5] is described as follows: p53 small molecule agonists, cell-based qHTS assay with human liver microsomes: qHTS cell viability counter screen (AID 1963579). Also: nearly all actives have a fitted effect of over 45% in size. The method, boiled down: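 After the 460/530 nm beta-lactamase read, CellTiter-Glo was added to the same wells and luminescence measured after 30 min at room temperature, giving viability of p53RE-bla cells treated 16 h with compounds plus microsomes and NADPH.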

A short description of experiment [6]: p53 small molecule agonists, cell-based qHTS assay with rat liver microsomes: qHTS cell viability counter screen (AID 1963580). Also: nearly all actives have a fitted effect of over 45% in size. The method in brief:
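Intracellular ATP, by CellTiter-Glo luminescence, defines viability. HCT-116 p53RE-bla cells, 4,000 per well, were compound-treated in the presence of rat liver microsomes and NADPH for 16 h at 37 C.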

The nature of experiment [7]: p53 small molecule agonists, cell-based qHTS assay: qHTS cell viability counter screen (AID 1963581). Also: nearly all actives have a fitted effect of over 45% in size. Also: potency is read from the fitted curve at half-maximal effect. The method in brief:
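In the same plates used for the p53 bla reporter, HCT-116 cells given compounds for 16 h at 37 C received CellTiter-Glo; luminescence was recorded 30 min later at room temperature.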

In experiment [8] the target is 5-hydroxytryptamine receptor 2A (Homo sapiens) (UniProt P28223). Briefly: 5-hydroxytryptamine receptor 2A (HTR2A) small molecule antagonists, cell-based qHTS assay (AID 1963586). Also: nearly all actives have a fitted effect of over 45% in size. The method in brief: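 Antagonist-mode intracellular calcium assay: DOI (4 nM) added after 5 min compound pre-incubation at room temperature to dye-loaded HTR2A-CHO cells. Fluorescence followed for 3 min, sampled every second.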
Chain of 5-hydroxytryptamine receptor 2A (Homo sapiens) (P28223 whole entry, looked up): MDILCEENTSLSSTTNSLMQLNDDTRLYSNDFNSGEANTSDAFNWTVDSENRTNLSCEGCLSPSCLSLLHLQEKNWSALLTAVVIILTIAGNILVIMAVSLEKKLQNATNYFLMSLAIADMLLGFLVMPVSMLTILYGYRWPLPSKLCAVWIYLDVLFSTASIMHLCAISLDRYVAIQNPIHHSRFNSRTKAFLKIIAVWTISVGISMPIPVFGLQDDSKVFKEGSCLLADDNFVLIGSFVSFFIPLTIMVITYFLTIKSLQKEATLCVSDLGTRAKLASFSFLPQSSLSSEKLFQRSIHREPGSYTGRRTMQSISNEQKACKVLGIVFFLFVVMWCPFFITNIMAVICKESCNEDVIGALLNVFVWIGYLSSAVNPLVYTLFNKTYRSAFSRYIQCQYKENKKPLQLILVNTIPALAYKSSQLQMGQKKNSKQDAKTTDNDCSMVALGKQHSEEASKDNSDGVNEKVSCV

Experiment [9] has the same target. Briefly: 5-hydroxytryptamine receptor 2A (HTR2A) small molecule agonists, cell-based qHTS assay (AID 1963587). Also: nearly all actives have a fitted effect of over 30% in size. Also: potency is read from the fitted curve at half-maximal effect. The method in brief: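 Kinetic calcium-flux fluorescence (2 min, 1 sec intervals) after compound addition in agonist mode. HTR2A-CHO cells were cultured 18 h, then dye-loaded 1 h at 37 C.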
In experiment [10] the target is Muscarinic acetylcholine receptor M1 (Homo sapiens) (UniProt P11229). The experiment can be described thus: Cholinergic receptor muscarinic 1 (CHRM1) small molecule antagonists, cell-based qHTS assay (AID 1963588). Also: nearly all actives have a fitted effect of over 40% in size. Also: potency is read from the fitted curve at half-maximal effect. The method in brief:
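CHRM1-CHO calcium-flux assay, antagonist mode. Cells were seeded 18 h, dye-loaded 1 h at 37 C and given compound for 5 min at RT, then acetylcholine was added at 50nM. FDSS fluorescence was read 3 min; 15 concentrations, three runs.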

The target is the same in experiment [11]. Briefly: Cholinergic receptor muscarinic 1 (CHRM1) small molecule agonists, cell-based qHTS assay (AID 1963589). Also: nearly all actives have a fitted effect of over 35% in size. The method in brief: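 Each compound was tested at 15 concentrations across three independent runs on dye-loaded CHO cells stably expressing human CHRM1, reading intracellular calcium fluorescence kinetically at 1 sec intervals.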
Experiment [12] is described as follows: cAMP Responsive Elements (CRE) small molecule agonists, cell-based qHTS assay (AID 1963590). The method in brief:
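Cell line: CRE-bla HEK 293T; medium DMEM/10% dialyzed FBS/0.1 mM NEAA/1 mM pyruvate/25 mM HEPES; 3 h compound exposure; beta-lactamase FRET readout after 2 h substrate loading at RT.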

The nature of experiment [13]: cAMP Responsive Elements (CRE) small molecule antagonists, cell-based qHTS assay (AID 1963591; active = well fitted inhibition curve with a large enough effect in the signal ratio in the repeat runs, not every such curve was filed as active; the % refers to the signal ratio). The method in brief: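 Inhibition of NKH477-driven (0.25 uM final) CRE-beta-lactamase signal in HEK293T cells, 3 h compound exposure at 37 °C, detected by FRET substrate fluorescence.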
The target of experiment [14] is Beta-2 adrenergic receptor (Homo sapiens) (UniProt P07550). Briefly: Adrenergic beta2 receptor (ADRB2) small molecule antagonists, cell-based qHTS assay (AID 1963592). Also: series mostly up to about 92 µM; nearly all actives have a fitted effect of over 50% in size. The method in brief:
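Cells (CHO, stable ADRB2 overexpression) incubated 18-20hr at 37C; compounds added from DMSO; agonist mix (1nM isoproterenol, 100uM IBMX, 25uM Ro-20-1724) added; 0.5hr RT; d2-cAMP and anti-cAMP-cryptate added; 1hr RT; 665/615 nm read.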

Experiment [15] shares this target. Briefly: Adrenergic beta2 receptor (ADRB2) small molecule agonists, cell-based qHTS assay (AID 1963593).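 Also: CHO cells stably overexpressing human ADRB2.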 The method in brief: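 CHO cells stably over-expressing ADRB2 were plated overnight at 37C, then dosed with compounds plus a stimulation mix containing 100uM IBMX and 25uM Ro-20-1724 for 0.5hr at room temperature. cAMP was measured by HTRF competition, 1hr.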

Experiment [16] concerns the target D(2) dopamine receptor (Homo sapiens) (UniProt P14416). Briefly: Dopamine D2 receptor (DRD2) small molecule agonists, cell-based qHTS assay (AID 1963594). Also: nearly all actives have a fitted effect of over 35% in size. The method, boiled down: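 cAMP accumulation in DRD2-HEK293 cells measured by HTRF after 1 h detection; compounds added 10 min before NKH477 (200nM […]) forskolin-analogue stimulation, 30 min at room temperature, with Ro20-1724 present at 0.1 mM final.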

Experiment [17] shares this target. The experiment can be described thus: Dopamine D2 receptor (DRD2) small molecule antagonists, cell-based qHTS assay (AID 1963595; active = well fitted inhibition curve with a large enough effect in the signal ratio in the repeat runs, with a control signal flat; the % refers to the signal ratio). The method in brief:
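HTRF cAMP read-out at 665 and 620 nm emission (340 nm excitation). Antagonist mode: compounds were tested against 12 nM quinpirole in DRD2-HEK293 cells, with 200 nM NKH477 raising cAMP and 0.1 mM Ro20-1724 blocking its breakdown.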

Experiment [18] is described as follows: p53 small molecule agonists, cell-based qHTS assay with human liver microsomes (AID 1963577).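 Also: p53 response element beta-lactamase reporter cells with liver microsomes plus NADPH.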 The method, boiled down:
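Steps: plate p53RE-bla cells, incubate 5 h at 37 C; add compound in DMSO; add microsomes (0.5 mg/mL final) and NADPH (0.5 mg/mL final); incubate 16 h at 37 C; add LiveBLAzer, 2 h RT; read fluorescence.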

A short description of experiment [19]: p53 small molecule agonists, cell-based qHTS assay (AID 1963582; active = well fitted activation curve with a large enough effect in the signal ratio in the repeat runs, not every such curve was filed as active; the % refers to the signal ratio). The method in brief: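 Compounds are pin-transferred in DMSO onto p53RE-bla cells and incubated 16 h at 37 C. The B/G FRET beta-lactamase substrate is then applied for 2 h at RT and fluorescence recorded.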

Where “and” joins values, the source holds several entries; their conditions need not be identical. Identical values can stand only once. Records with an inconclusive call do not appear. Calls of active or inactive are those of the source. Unless noted, calls follow the shape of the full dose curve.

Chain of Muscarinic acetylcholine receptor M1 (Homo sapiens) (P11229 whole entry, looked up): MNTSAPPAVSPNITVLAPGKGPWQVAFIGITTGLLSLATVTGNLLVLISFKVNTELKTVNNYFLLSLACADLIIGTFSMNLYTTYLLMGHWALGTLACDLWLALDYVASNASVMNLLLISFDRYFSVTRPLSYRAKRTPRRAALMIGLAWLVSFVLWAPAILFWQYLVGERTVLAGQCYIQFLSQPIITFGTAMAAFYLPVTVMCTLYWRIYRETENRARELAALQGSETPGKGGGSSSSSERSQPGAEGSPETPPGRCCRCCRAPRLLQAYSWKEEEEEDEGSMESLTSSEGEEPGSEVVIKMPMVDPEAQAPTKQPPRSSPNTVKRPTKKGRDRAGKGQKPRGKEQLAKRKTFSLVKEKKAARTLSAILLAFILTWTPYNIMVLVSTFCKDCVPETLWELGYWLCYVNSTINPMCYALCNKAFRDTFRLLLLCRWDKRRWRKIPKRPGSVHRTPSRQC
Chain of Beta-2 adrenergic receptor (Homo sapiens) (P07550 whole entry, looked up): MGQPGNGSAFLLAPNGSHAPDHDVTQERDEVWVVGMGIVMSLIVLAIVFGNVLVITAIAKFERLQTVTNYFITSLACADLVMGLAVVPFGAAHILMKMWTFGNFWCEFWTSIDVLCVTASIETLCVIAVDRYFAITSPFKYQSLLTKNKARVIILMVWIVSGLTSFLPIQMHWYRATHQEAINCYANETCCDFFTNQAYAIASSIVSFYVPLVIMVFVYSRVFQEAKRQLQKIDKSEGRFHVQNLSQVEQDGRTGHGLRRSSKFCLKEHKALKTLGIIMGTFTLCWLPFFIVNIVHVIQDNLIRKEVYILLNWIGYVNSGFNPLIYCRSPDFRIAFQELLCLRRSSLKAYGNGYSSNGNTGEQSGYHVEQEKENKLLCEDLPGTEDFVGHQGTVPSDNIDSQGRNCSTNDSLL
Chain of D(2) dopamine receptor (Homo sapiens) (P14416 whole entry, looked up): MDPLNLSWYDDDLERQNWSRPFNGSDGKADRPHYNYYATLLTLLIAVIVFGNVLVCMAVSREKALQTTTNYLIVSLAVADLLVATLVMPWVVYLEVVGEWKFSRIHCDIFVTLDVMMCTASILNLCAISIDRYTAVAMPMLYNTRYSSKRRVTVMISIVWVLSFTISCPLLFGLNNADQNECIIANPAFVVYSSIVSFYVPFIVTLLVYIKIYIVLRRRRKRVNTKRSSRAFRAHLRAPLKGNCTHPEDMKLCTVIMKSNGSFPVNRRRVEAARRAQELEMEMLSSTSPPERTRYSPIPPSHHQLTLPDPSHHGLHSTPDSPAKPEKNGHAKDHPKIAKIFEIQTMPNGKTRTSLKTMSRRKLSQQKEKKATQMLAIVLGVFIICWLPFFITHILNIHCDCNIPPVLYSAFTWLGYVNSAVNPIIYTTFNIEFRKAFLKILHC

Turning to `CN(C)C(=O)Nc1ccc(Cl)cc1`, the Potency entry in experiment [1], in experiment [2], in experiment [3], in experiment [4], in experiment [5] and in experiment [6] was “inactive” in each case. For the same molecule, the Potency entry in experiment [7], in experiment [8], in [9], in experiment [10], in experiment [11] and in experiment [12] was “inactive” each time. The Potency entry in experiment [13], in [14], in experiment [15], in experiment [16] and in experiment [17] was “inactive” throughout.
With `CC(C)C#N`, the Potency result in experiment [1], in [2], in [3], in [5], in experiment [6] and in experiment [7] was “inactive” throughout. In addition, the Potency entry in [8], in experiment [9], in experiment [10], in [11], in experiment [12] and in experiment [13] was “inactive” throughout. Moreover, the Potency entry in experiment [14], in experiment [15], in experiment [16] and in [17] was “inactive” in each case.
As to `CC(C)OC(=S)S`, the Potency is 30.6 µM (active) in [1] and 15.4 µM (active) in [2]. For the same molecule, the Potency result in experiment [3], in experiment [18], in experiment [4], in [5], in experiment [6] and in experiment [7] was “inactive” in each case. In addition, the Potency entry in experiment [19], in experiment [8], in experiment [9], in experiment [10], in [11] and in experiment [12] was “inactive” each time. Besides, the Potency result in [14] and in [16] was “inactive” in each case.
With `[O]=[Cr](=[O])([OH])[O][Cr](=[O])(=[O])[OH]`, the Potency is 30.9 µM (active) and 61 µM (active) in [1]; 18.4 µM (active) in experiment [7]. Besides, the Potency result in experiment [2], in [3], in experiment [18], in experiment [4], in experiment [8] and in experiment [9] was “inactive” in each case. For the same molecule, the Potency result in experiment [10], in experiment [11], in experiment [12], in experiment [14], in [16] and in experiment [17] was “inactive” throughout.
`Cc1ccc(N)cc1Cl`: the Potency entry in [1], in [2], in experiment [3], in experiment [5], in [6] and in [8] was “inactive” each time. Besides, the Potency entry in experiment [9], in [10], in experiment [11], in experiment [12], in experiment [13] and in experiment [14] was “inactive” in each case. For the same molecule, the Potency result in [16] and in [17] was “inactive” in each case.
In the case of `CCCCCCCCCCCCCCCC[N+](C)(C)C`, the Potency was 61.1 µM (active) and 5.96 µM (active) in experiment [1]; 18.8 µM (active) and 38.9 µM (active) in experiment [9]; 2.03 µM (active) and 840 nM (active) in experiment [10]. The Potency entry in experiment [2], in experiment [3], in [5], in experiment [7], in experiment [8] and in experiment [13] was “inactive” each time. Further, the Potency result in experiment [14], in experiment [15], in experiment [16] and in experiment [17] was “inactive” each time.
With `CCN(CC)CCN1C(=O)CN=C(c2ccccc2F)c2cc(Cl)ccc21`, the Potency entry in [1], in experiment [2], in experiment [3], in experiment [18], in experiment [4] and in experiment [6] was “inactive” throughout. Moreover, the Potency result in [7], in [8], in [9], in experiment [10], in experiment [11] and in experiment [12] was “inactive” each time. Further, the Potency result in [13], in experiment [14] and in experiment [17] was “inactive” each time.
Take `CCCCCCI`: the Potency result in experiment [1], in experiment [2], in [3], in experiment [4], in experiment [5] and in experiment [7] was “inactive” throughout. Besides, the Potency result in experiment [19], in [8], in [9], in experiment [11], in [12] and in experiment [13] was “inactive” throughout. In addition, the Potency entry in [14], in experiment [16] and in [17] was “inactive” throughout.
For the molecule `C[Si](Cn1cncn1)(c1ccc(F)cc1)c1ccc(F)cc1`, the Potency entry in [1], in experiment [2], in experiment [3], in experiment [18], in experiment [4] and in experiment [5] was “inactive” in each case. Further, the Potency entry in experiment [6], in experiment [7], in experiment [8], in experiment [9], in experiment [11] and in experiment [13] was “inactive” throughout. In addition, the Potency result in experiment [14], in [16] and in experiment [17] was “inactive” throughout. In addition, the Potency in experiment [10] is 42.1 µM (active).
